Measured values taken from PubChem BioAssay (Tox21).
Values joined by “and” are separate entries in the source; they are usually repeats but may differ in a detail not shown here. Identical values can stand only once. Some structures have more than one record in an assay (separate samples or runs), and their calls can disagree. Active and inactive are the calls of the source. Entries that show only a call come without a potency. Unless noted, calls come from the whole dose curve; as a rule, active = well fitted curve in the direction sought with a large enough effect in the repeat runs; inconclusive = weak or mixed curves; inactive = no such curve, though single readings can be large; an effect the other way counts as inactive or inconclusive.

Assays:
[1] = qHTS assay to identify small molecule antagonists of the thyroid receptor (TR) signaling pathway - cell viability counter screen (AID 743064); note: nearly all actives have a fitted effect of over 50% in size
Outline: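 CellTiter-Fluor readout, 30 min at 37 °C/5% CO2, following 23.5 h incubation of GH3.TRE-Luc cells with test compound and 1 nM T3 (final).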

[2] = qHTS assay to identify small molecule antagonists of the thyroid receptor (TR) signaling pathway (AID 743065); note: nearly all actives have a fitted effect of over 55% in size; note: potency is the fitted concentration of half-maximal effect
Outline: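 GH3.TRE-Luc rat pituitary cells (two TREs driving luciferase) were dosed with compound, then stimulated with 1 nM T3 (final) for 23.5 h at 37 C. ONE-Glo luminescence was the read-out, with CellTiter-Fluor fluorescence as the cytotoxicity counter-screen.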

[3] = test system: thyroid hormone receptor (rat, GH3 cells); experiment: qHTS assay to identify small molecule agonists of the thyroid receptor (TR) signaling pathway (AID 743066; calls by dose curve)
[4] = target: Estrogen receptor (Homo sapiens) (UniProt P03372); experiment: qHTS assay to identify small molecule antagonists of the estrogen receptor alpha (ER-alpha) signaling pathway (AID 743069; active = well fitted curve in the direction sought with a large enough effect in the signal ratio in the repeat runs, not every such curve was filed as active; inconclusive = weak or mixed curves, or effect the other way; inactive = no such curve, though single readings can be large or run the other way; the % refers to the signal ratio; note: potency is the fitted concentration of half-maximal effect)
Outline: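 Reporter cells (ER-alpha-bla, HEK293 background) are conditioned overnight in stripped-serum medium (2% charcoal-stripped FBS). Compound and 17beta-estradiol exposure runs 18 hr at 37C, 5% CO2.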

[5] = qHTS assay to identify small molecule antagonists of the estrogen receptor alpha (ER-alpha) signaling pathway - cell viability counter screen (AID 743074; calls by dose curve;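 note: HEK293 cells carrying ER-alpha-UAS-bla reporter stimulated with 17beta-estradiol; nearly all actives have a fitted effect of over 45% in size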)
[6] = target: Estrogen receptor (Homo sapiens) (UniProt P03372); experiment: qHTS assay to identify small molecule agonists of the estrogen receptor alpha (ER-alpha) signaling pathway (AID 743075; calls by dose curve;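 note: HEK293 GripTite cells with ER-alpha and UAS-driven beta-lactamase reporter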; note: potency is the fitted concentration of half-maximal effect)
[7] = target: Estrogen receptor (Homo sapiens) (UniProt P03372); experiment: qHTS assay to identify small molecule agonists of the estrogen receptor alpha (ER-alpha) signaling pathway using the BG1 cell line (AID 743079); note: nearly all actives have a fitted effect of over 20% in size; note: potency is the fitted concentration of half-maximal effect
[8] = qHTS assay to identify small molecule antagonists of the estrogen receptor alpha (ER-alpha) signaling pathway using the BG1 cell line - cell viability counter screen (AID 743081);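 note: compound given together with 17beta-estradiol as the ER stimulus; series mostly up to about 70 µM; nearly all actives have a fitted effect of over 45% in size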
Aromatase (Homo sapiens) = Aromatase (Homo sapiens) (UniProt P11511); experiment: qHTS assay to identify aromatase inhibitors (AID 743083); note: series mostly up to about 70 µM; nearly all actives have a fitted effect of over 55% in size
[9] = qHTS assay to identify aromatase inhibitors - cell viability counter screen (AID 743084);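 note: cells stimulated with testosterone during compound exposure; nearly all actives have a fitted effect of over 55% in size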
[10] = qHTS assay to identify small molecule that activate the aryl hydrocarbon receptor (AhR) signaling pathway - cell viability counter screen (AID 743086);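 note: HepG2 liver cells carrying the AhR DRE luciferase reporter; series mostly up to about 70 µM; nearly all actives have a fitted effect of over 45% in size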
Outline: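 HepG2-AhR-luc (HG2L7.5c1) cells, 4000/well, treated 24 h at 37 C with compound; viability measured as CellTiter-Fluor fluorescence after 30 min in the same wells as the luciferase read.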

[11] = target: Peroxisome proliferator-activated receptor gamma (Homo sapiens) (UniProt P37231); experiment: qHTS assay to identify small molecule agonists of the peroxisome proliferator-activated receptor gamma (PPARg) signaling pathway (AID 743094; active = well fitted activation curve with a large enough effect in the signal ratio in the repeat runs, not every such curve was filed as active; inconclusive = weak or mixed curves, or effect the other way; inactive = no such curve, though single readings can be large or run the other way; the % refers to the signal ratio)
Outline: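 Quantitative HTS agonist mode: stable HEK293H line with UAS-beta-lactamase reporter under PPARg control, 17 h compound exposure at 37C, fluorescence after 1 h FRET substrate loading at room temperature.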

[12] = target: Peroxisome proliferator-activated receptor gamma (Homo sapiens) (UniProt P37231); experiment: qHTS assay to identify small molecule antagonists of the peroxisome proliferator-activated receptor gamma (PPARg) signaling pathway (AID 743191; calls by dose curve; note: series mostly up to about 63 µM; nearly all actives have a fitted effect of over 30% in size)
Outline: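 GeneBLAzer PPARg UAS-bla HEK293H cells, 5 h post-plating, exposed to compounds 17 h at 37C. LiveBLAzer B/G FRET substrate added for 1 h at room temperature; beta-lactamase reporter read by fluorescence intensity.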

[13] = qHTS assay to identify small molecule antagonists of the peroxisome proliferator-activated receptor gamma (PPARg) signaling pathway - cell viability counter screen (AID 743194); note: nearly all actives have a fitted effect of over 55% in size
Outline: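 Cytotoxicity counter screen in PPARg-bla HEK293H cells, same wells as reporter assay. Compounds plus 50 nM rosiglitazone (final) for 17 h at 37 C, then viability read by CellTiter-Glo luminescence.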

[14] = qHTS assay for small molecule agonists of the antioxidant response element (ARE) signaling pathway (AID 743202; active = well fitted activation curve with a large enough effect in the signal ratio in the repeat runs, not every such curve was filed as active; inconclusive = weak or mixed curves, or effect the other way; inactive = no such curve, though single readings can be large or run the other way; the % refers to the signal ratio)
Outline: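 Agonist mode reporter screen: HepG2 cells with ARE-controlled beta-lactamase are incubated with test compounds for 16 h at 37 C, and beta-lactamase activity is measured as fluorescence of cleaved B/G FRET substrate.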

[15] = qHTS assay for small molecule agonists of the antioxidant response element (ARE) signaling pathway - cell viability counter screen (AID 743203; calls by dose curve; note: nearly all actives have a fitted effect of over 55% in size)
Outline: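 Seeded at 2,000 cells/well, ARE-bla HepG2 cells were incubated 5 hrs before compound addition. After 16 hrs of treatment at 37C with 5% CO2, CellTiter-Glo reagent was added and luminescence read 30 min later.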

[16] = qHTS assay for small molecule activators of the heat shock response signaling pathway - cell viability counter screen (AID 743209); note: nearly all actives have a fitted effect of over 50% in size
Outline: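 First, HSE-bla HeLa cells were seeded at 1500 cells/well and kept overnight at 37 C. Next, compounds were pinned in and incubated 5 h. After the FRET substrate step, CellTiter-Glo was added and luminescence read 30 min later.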

[17] = qHTS assay for small molecule activators of the heat shock response signaling pathway (AID 743210; active = well fitted activation curve with a large enough effect in the signal ratio in the repeat runs, with a control signal flat, not every such curve was filed as active; inconclusive = weak or mixed curves; the % refers to the signal ratio;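 note: HeLa cells with beta-lactamase reporter driven by heat shock elements; series mostly up to about 63 µM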)
Outline: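 Quantitative high-throughput format using an engineered HeLa line in which heat shock response elements drive beta-lactamase; after 5 h with compound, cells received a B/G FRET substrate and fluorescence was read.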

[18] = target: Aryl hydrocarbon receptor (Homo sapiens) (UniProt P35869); experiment: qHTS assay to identify small molecule that activate the aryl hydrocarbon receptor (AhR) signaling pathway (AID 743085); note: nearly all actives have a fitted effect of over 15% in size; note: potency is the fitted concentration of half-maximal effect;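 for activation: HG2L7.5c1 human HepG2 liver cells with stably integrated DRE-driven firefly reporter; series mostly up to about 70 µM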
Outline: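 Stably transfected human liver carcinoma cells (HG2L7.5c1; 20 DRE-firefly luciferase) were incubated 5 h, dosed, and kept 24 h at 37C. Agonism was scored from increased luciferase luminescence.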

Aromatase (Homo sapiens), sequence (P11511 whole entry, looked up): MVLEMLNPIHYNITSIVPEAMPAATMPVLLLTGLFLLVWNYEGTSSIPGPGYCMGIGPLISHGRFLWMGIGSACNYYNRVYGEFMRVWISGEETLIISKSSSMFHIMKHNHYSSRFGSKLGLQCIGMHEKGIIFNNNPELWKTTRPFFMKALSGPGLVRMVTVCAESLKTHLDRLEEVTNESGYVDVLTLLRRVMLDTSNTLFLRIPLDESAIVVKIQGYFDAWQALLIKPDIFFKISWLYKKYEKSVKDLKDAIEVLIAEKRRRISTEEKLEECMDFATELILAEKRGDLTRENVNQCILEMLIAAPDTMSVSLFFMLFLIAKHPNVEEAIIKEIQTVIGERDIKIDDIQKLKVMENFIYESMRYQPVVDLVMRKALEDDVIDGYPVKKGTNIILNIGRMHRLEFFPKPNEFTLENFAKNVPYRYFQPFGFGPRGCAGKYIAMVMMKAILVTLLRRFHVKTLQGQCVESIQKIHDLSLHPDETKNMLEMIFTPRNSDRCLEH
Estrogen receptor (Homo sapiens), sequence (P03372 whole entry, looked up): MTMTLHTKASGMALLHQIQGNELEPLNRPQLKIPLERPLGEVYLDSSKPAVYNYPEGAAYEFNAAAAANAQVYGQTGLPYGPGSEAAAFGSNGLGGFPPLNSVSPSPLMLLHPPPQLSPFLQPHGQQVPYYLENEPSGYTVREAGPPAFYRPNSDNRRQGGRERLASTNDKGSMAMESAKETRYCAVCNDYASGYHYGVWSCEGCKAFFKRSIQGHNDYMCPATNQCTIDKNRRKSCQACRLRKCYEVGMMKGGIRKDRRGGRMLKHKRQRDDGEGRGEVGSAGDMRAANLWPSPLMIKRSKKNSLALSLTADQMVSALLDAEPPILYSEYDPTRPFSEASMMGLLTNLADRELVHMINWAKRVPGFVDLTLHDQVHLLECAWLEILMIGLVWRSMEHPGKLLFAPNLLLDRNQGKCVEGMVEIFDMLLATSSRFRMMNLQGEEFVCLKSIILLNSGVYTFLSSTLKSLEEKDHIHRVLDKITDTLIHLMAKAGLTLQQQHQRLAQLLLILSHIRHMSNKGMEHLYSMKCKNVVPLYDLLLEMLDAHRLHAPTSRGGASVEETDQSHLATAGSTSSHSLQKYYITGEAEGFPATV
Peroxisome proliferator-activated receptor gamma (Homo sapiens), sequence (P37231 whole entry, looked up): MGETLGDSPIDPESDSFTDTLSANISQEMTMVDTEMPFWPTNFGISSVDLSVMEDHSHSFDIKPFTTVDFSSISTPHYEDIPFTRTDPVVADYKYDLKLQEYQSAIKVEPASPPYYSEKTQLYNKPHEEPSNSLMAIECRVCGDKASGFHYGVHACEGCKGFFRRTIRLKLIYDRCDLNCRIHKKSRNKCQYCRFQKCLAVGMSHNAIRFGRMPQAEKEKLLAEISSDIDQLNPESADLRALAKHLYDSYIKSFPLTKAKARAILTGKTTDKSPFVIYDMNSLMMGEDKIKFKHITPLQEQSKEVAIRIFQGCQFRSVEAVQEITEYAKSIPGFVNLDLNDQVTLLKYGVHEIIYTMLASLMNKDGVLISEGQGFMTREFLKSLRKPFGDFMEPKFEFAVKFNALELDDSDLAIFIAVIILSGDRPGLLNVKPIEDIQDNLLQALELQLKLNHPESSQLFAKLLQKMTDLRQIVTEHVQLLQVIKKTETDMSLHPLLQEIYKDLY
Aryl hydrocarbon receptor (Homo sapiens), sequence (P35869 whole entry, looked up): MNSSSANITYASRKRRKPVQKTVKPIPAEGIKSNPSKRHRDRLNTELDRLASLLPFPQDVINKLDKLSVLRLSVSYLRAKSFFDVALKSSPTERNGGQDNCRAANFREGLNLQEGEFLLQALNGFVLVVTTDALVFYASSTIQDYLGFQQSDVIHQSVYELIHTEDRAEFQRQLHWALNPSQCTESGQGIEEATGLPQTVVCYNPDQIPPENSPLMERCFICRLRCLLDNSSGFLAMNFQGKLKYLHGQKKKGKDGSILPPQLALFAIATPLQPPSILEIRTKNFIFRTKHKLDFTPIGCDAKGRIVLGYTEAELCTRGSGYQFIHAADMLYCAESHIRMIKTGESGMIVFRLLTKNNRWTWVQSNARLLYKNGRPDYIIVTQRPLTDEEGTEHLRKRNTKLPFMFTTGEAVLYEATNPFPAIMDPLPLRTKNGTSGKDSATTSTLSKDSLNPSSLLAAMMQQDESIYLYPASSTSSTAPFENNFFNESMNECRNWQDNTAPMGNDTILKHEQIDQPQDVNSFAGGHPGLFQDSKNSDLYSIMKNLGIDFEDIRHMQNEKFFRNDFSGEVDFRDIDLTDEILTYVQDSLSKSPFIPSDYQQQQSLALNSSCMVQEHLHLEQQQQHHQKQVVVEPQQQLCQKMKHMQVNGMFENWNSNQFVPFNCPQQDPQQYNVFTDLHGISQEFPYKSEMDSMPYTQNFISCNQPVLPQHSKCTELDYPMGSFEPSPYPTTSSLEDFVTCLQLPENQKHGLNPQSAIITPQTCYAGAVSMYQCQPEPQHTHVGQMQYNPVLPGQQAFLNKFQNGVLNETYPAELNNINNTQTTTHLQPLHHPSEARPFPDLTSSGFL

SMILES	Potency [1]	Potency [2]	outcome [3]	Potency [4]	outcome [5]	Potency [6]	Potency [7]	Potency [8]	Potency (Aromatase (Homo sapiens))	Potency [9]	Potency [10]	outcome [11]	outcome [12]	outcome [13]	Potency [14]	Potency [15]	outcome [16]	outcome [17]	Potency [18]
COc1ccc([N+](=O)[O-])cc1N	inactive	inactive	inactive	inactive	inactive	inactive	inactive	inactive	inactive	inactive	inactive	inactive	inactive	inactive	inactive	inactive	inactive	inactive	
CC(C)=CCl	inactive	inactive	inactive	inactive		49.6 µM [inconclusive] (active) and inactive	17.4 µM (active) and inactive	inactive	inactive	inactive	inactive			inactive		inactive		inactive	inactive
NCCCCCCN	inactive	inactive	inactive		inactive			inactive	inactive	inactive	inactive	inactive	inactive	inactive	inactive	inactive			inactive
CCCCCCCCCCCC(=O)OC	inactive	inactive	inactive	inactive	inactive	inactive	inactive	inactive	inactive	inactive	inactive		inactive	inactive	inactive	inactive	inactive		inactive
COc1ccc(CCC(C)=O)cc1	inactive	inactive	inactive		inactive			inactive	inactive	inactive	inactive	inactive	inactive	inactive		inactive		inactive	inactive
CCCCCCO	inactive	inactive	inactive	inactive	inactive	inactive		inactive	inactive	inactive	inactive	inactive	inactive	inactive	inactive	inactive		inactive	inactive
COc1ccccc1OCC(O)CO (configuration not stated)	inactive	inactive	inactive		inactive			inactive	inactive	inactive	inactive	inactive	inactive	inactive		inactive	inactive		inactive
Nc1ccc(Cl)c(N)c1	inactive	inactive	inactive		inactive	inactive	inactive	inactive	inactive	inactive	inactive			inactive		inactive	inactive	inactive	19.4 µM (active) and 7.7 µM (active)
CSc1ccc(Cl)cc1	inactive	inactive	inactive	inactive	inactive	inactive	inactive	inactive	inactive	inactive	inactive		inactive	inactive		inactive	inactive	inactive	inactive
O=C(O)c1ccc(C(=O)O)c(C(=O)O)c1	inactive	inactive	inactive	inactive		inactive	inactive	inactive	inactive	inactive	inactive	inactive	inactive	inactive	inactive	inactive			inactive
CC(=O)c1ccc(O)cc1	inactive	inactive	inactive		inactive	inactive	inactive	inactive	inactive	inactive	inactive		inactive	inactive	inactive	inactive	inactive		inactive
CCO[Si](CCC#N)(OCC)OCC	inactive	inactive	inactive	inactive	inactive	inactive	inactive	inactive	inactive	inactive	inactive	inactive	inactive	inactive	inactive	inactive	inactive		
C=C(C)[C@H]1CC=C(C)C(=O)C1	inactive	inactive	inactive		inactive			inactive	inactive	inactive	inactive	inactive		inactive	inactive	inactive	inactive		inactive
CCNc1ccccc1	inactive	inactive	inactive		inactive			inactive	inactive	inactive	inactive	inactive	inactive	inactive	inactive	inactive			inactive
CC1(C)OC[C@@H]2O[C@@]3(C(=O)O)OC(C)(C)O[C@H]3[C@@H]2O1	inactive	inactive	inactive		inactive			inactive	inactive	inactive	inactive	inactive	inactive	inactive	inactive	inactive	inactive		inactive
CCNC(=S)NCC	inactive	inactive	inactive	inactive	inactive	inactive	inactive and 54.5 µM (active)	inactive	inactive	inactive	inactive		inactive	inactive		inactive	inactive	inactive	inactive
CCCCOC(=O)c1ccc(N)cc1	inactive	21.1 µM (active) and 21.4 µM (active)	inactive	24.2 µM [inconclusive] (active)	inactive	inactive	23.7 µM (active) and 33.9 µM (active)	inactive	inactive	inactive	inactive			inactive		inactive	inactive	inactive	23.7 µM (active)
CNC(=O)Oc1ccc2c(c1)[C@]1(C)CCN(C)[C@@H]1N2C	inactive	inactive	inactive	inactive	inactive	inactive	inactive	inactive	inactive	inactive	inactive	inactive	inactive	inactive	inactive	inactive		inactive	
